GC-B act = GC-B (human) receptor activation; activation, % at 10 µM; AID 1920062; P20594; hit rate 0.11% among 370,000; HEK293-GC-B cells, CNP EC30, cGMP TR-FRET; 0% at EC30 CNP, 100% saturating CNP;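 active = activation at 10 µM reaching about 35% in either raw or pattern-adjusted values, limit read from the data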
Target sequence (P20594 whole entry, looked up): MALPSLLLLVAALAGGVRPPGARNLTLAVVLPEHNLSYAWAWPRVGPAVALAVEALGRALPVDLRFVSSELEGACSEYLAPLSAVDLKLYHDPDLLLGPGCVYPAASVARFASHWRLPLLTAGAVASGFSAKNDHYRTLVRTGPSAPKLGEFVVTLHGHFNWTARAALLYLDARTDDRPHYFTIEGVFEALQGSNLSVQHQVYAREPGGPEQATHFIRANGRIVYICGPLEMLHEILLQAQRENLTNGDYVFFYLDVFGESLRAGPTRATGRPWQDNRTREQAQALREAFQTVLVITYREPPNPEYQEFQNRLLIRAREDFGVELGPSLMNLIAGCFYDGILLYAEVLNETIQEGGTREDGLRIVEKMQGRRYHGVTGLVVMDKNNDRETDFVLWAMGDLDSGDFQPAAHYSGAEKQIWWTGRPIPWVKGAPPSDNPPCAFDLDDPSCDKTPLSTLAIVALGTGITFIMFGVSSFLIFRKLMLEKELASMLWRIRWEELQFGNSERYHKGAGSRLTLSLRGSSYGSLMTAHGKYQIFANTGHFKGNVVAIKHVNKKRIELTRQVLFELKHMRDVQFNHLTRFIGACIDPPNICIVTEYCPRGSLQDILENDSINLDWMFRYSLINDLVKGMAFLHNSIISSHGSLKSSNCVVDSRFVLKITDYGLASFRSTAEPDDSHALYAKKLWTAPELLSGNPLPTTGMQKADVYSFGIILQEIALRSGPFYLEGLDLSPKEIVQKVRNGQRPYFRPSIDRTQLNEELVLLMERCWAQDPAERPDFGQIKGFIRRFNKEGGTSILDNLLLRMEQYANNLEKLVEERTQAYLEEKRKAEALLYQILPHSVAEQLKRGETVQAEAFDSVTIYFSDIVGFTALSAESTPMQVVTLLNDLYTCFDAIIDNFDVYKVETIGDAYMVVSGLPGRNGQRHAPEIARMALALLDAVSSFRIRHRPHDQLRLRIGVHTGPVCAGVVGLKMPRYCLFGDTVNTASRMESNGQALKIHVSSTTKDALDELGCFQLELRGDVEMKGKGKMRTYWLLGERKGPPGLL
V-ATPase pH = yeast V-ATPase proton transport regulation by pHLuorin; response, % at 10 µM; hit rate 0.37% among 350,000; S. cerevisiae, pHLuorin cytosolic pH fluorescence; in the data active = response mostly above about 7.3%, no sharp cut-off; inactive = mostly below about 5.4%; also: actives read high
PG9 binder = small molecules binding HIV-1 gp120 antibody PG9; TR-FRET gp120-PG9 antibody binding; inhibition, % at 6.7 µM; hit rate 0.43% among 360,000; AID 624416; in the data active = inhibition above about 8.5%
Rev-erbA mod = modulates human Rev-erb alpha binding to DNA. Rev-erbα–FITC-DNA binding, fluorescence polarization, 90 min. hit rate 0.79% among 370,000. activity, % at 10 µM;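 active = activity above about 14%, limit read from the data; passing the limit was not always enough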
NPR1 activator = GC-A (human) enzyme activation; hit rate 0.14% among 370,000; HEK293 GC-A cells, cGMP TR-FRET, EC30 ANP; 0% at EC30 ANP, 100% saturating ANP; activation, % at 10 µM; P16066; AID 1671463; in the data active = activation above about 40%
Rev-erbA confirm = confirmation of modulators of human Rev-erb alpha DNA binding. shares compounds with Rev-erbA mod. Rev-erb alpha FITC-DNA binding, fluorescence polarization, 90 min. activation, % at 25 µM. hit rate 61% among 3,000;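 active = activation at or above a set limit, or at least 3 SD above the negative control mean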
RORg counter = counter-screen for Rev-erb alpha modulators: RORgamma DNA binding; shares compounds with Rev-erbA mod; purified RORgamma protein-FITC-DNA binding, fluorescence polarization; IC50, µM; hit rate 8% among 910; AID 1259320;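 active = Compounds whose fitted half-maximal concentration for disrupting protein-DNA binding is below 10 micromolar; the record names Rev-erb in its text, so the target is in doubt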
Each line names hits and unclear results; the compound was inactive in the other large screens (follow-up assays come after a bar, where shown). Compounds with a hit are over-represented: about 1.6% of the library has one in this group of screens.

CCN(CC)C(=O)CSc1nc2ccccc2c(=O)[nH]1	none
CCCCCCCCCCCCCCCC(=O)OCC(O)[C@H]1OC(=O)C(O)=C1O (stereo partly specified)	none (no result: GC-B act, V-ATPase pH, PG9 binder, NPR1 activator)
Clc1ccc(Nc2nc3ccccc3n3nnnc23)cc1	Rev-erbA mod 33 | Rev-erbA confirm 18
COc1ccc(C=Nn2c(-c3ccccc3F)n[nH]c2=S)cc1OCc1ccccc1	none (no result: V-ATPase pH, PG9 binder)
O=C(CCl)N1c2ccccc2Oc2ccc3ccccc3c21	Rev-erbA mod 15 | Rev-erbA confirm inactive
Cc1ccc2nc(SCc3ccccc3)c(C=O)c(=O)n2c1	Rev-erbA mod 42 | Rev-erbA confirm 30
CCN(CC)C(=O)c1ccc2c(=O)n(CCOC)c(=S)[nH]c2c1	none
Cc1ccc(CNCC(O)(c2ccccc2)c2ccc(Cl)cc2)cc1 (stereo unspecified)	none
Cc1ccccc1NC(=O)Nc1cnccn1	none
Cc1ccc(C2CC(c3cccs3)=NN2C(=O)CSC2=NCCS2)cc1 (stereo unspecified)	none
N#C/C(=C/c1ccc(N2CCOCC2)o1)C(=O)Nc1ccccc1	Rev-erbA mod 53.4 | Rev-erbA confirm 26.0
Fc1ccc(-c2n[nH]c(=S)n2N=Cc2ccc(-c3ccccc3)cc2)cc1	none (no result: V-ATPase pH, PG9 binder)
CC(C)(C)NCC(O)CSc1nc(-c2ccc(C(N)=O)s2)cs1 (stereo unspecified)	none (no result: GC-B act, V-ATPase pH, PG9 binder, NPR1 activator)
Cc1ccccc1NC(=O)CSc1nc(N)c(C#N)cc1C#N	none
COc1ccccc1NC(=O)c1sc2ncn(Cc3ccc(C)cc3)c(=O)c2c1C	Rev-erbA mod 46 | Rev-erbA confirm inactive
O=C(CSc1nnc2c(n1)[nH]c1ccc(S(=O)(=O)N3CCOCC3)cc12)Nc1ccc(F)c(F)c1	Rev-erbA mod 44.6 | Rev-erbA confirm inactive
CCn1cc(C(=O)NCCc2ccccc2C)c(=O)c2ccc(C)nc21	Rev-erbA mod 44 | Rev-erbA confirm 52 | RORg counter 3.8
CCn1c(SCC(=O)Nc2ccc(C(N)=O)cc2)nc2sc(C)c(C)c2c1=O	none (no result: V-ATPase pH, PG9 binder)
CN(Cc1ccccc1)C(=O)OCc1cn(Cc2cccc(C(F)(F)F)c2)nn1	none (no result: V-ATPase pH, PG9 binder)
O=c1c2cc(Br)ccc2[nH]c(=S)n1Cc1ccccc1	Rev-erbA mod 39 | Rev-erbA confirm 18
COC(=O)[C@]1(C)CCC[C@@]2(C)C3CC[C@@]4(C)C[C@]3(CCC21)CC(=O)N4C (stereo partly specified)	none
Cc1cc(C)c2cc(C#N)c(SCC(=O)Nc3cc(C)on3)nc2c1	Rev-erbA mod 104.8 | Rev-erbA confirm 48.8 | RORg counter inactive
Cc1csc2nc(NC(=O)c3ccccc3)sc(=O)c12	Rev-erbA mod 24 | Rev-erbA confirm inactive
CN(C)S(=O)(=O)c1cccc(C(=O)N/N=C\c2ccccc2)c1	none (no result: V-ATPase pH, PG9 binder)
Cc1ccc(C(=O)CSc2nc3ccccc3c(=O)n2-c2ccccc2)s1	PG9 binder 29, Rev-erbA mod 49 | Rev-erbA confirm 35 | RORg counter inactive
Cc1ccc2c(c1)C(CS(=O)(=O)NCc1ccccc1)NC2 (stereo unspecified)	none (no result: V-ATPase pH, PG9 binder)
Cn1c(/C(C#N)=C(\O)c2ccc(Br)s2)nc2ccccc21	Rev-erbA mod 39 | Rev-erbA confirm inactive
N#CCC[C@@H]1CC[C@]2(CCCN(Cc3ccc(Br)cc3)C2)O1	none (no result: V-ATPase pH, PG9 binder)
O=C(c1cccc(C(F)(F)F)c1)N1CC[C@H]2[C@H](CCCN2Cc2ccc(F)cc2)C1	none (no result: V-ATPase pH, PG9 binder)
CCOC(=O)N1CCN(c2c(-c3ccccc3)c3cc(Cl)ccc3[nH]c2=O)CC1	Rev-erbA mod 33 | Rev-erbA confirm inactive
CC(C)CCNc1nnnc2c1sc1nc(N3CCOCC3)c3c(c12)CC(C)(C)SC3	GC-B act 57, Rev-erbA mod 21, NPR1 activator 52 | Rev-erbA confirm inactive
Cc1ccc(Cn2nc(C)c(NC(=O)CSc3nc4c(c(C(F)(F)F)n3)CCc3ccccc3-4)c2C)cc1	Rev-erbA mod 44.6 | Rev-erbA confirm 28.6
FC(F)(F)c1ccc2nc(CNc3nc(N4CCOCC4)nc4c3ncn4-c3ccsc3)[nH]c2c1	none (no result: V-ATPase pH, PG9 binder)
O=C(c1ccc(F)cc1F)N1CCC(Oc2cccnc2)CC1	none (no result: V-ATPase pH, PG9 binder)
CCOC(=O)c1c(-c2ccc(C)cc2)csc1NC1=NS(=O)(=O)c2ccccc21	Rev-erbA mod 37 | Rev-erbA confirm 20
COc1ccc(C2CC(c3cccs3)=NN2C(=O)CSC2=NCCS2)cc1 (stereo unspecified)	Rev-erbA mod 14 | Rev-erbA confirm inactive
Cc1nc2ccc(S(=O)(=O)NCC(=O)NCc3ccc(F)cc3)cc2s1	none (no result: V-ATPase pH, PG9 binder)
COC(=O)C1CN(Cc2cn(Cc3ccc(F)cc3)nn2)CCS(=O)(=O)N1Cc1ccc(F)cc1 (stereo unspecified)	none (no result: V-ATPase pH, PG9 binder)
CCn1c(C)cc2c(c1=O)C(c1ccncc1)C(C#N)=C(N)O2 (stereo unspecified)	none
Cc1ccccc1C(=O)NN(C)c1nc2ccccc2nc1C(F)(F)F	Rev-erbA mod 36 | Rev-erbA confirm 31
C=CCN1C(C(=O)OC)CN(Cc2cn(Cc3ccc(Cl)cc3)nn2)CCS1(=O)=O (stereo unspecified)	none (no result: V-ATPase pH, PG9 binder)
C=CCC[C@H](Cc1ccc(F)cc1)C(=O)OC[C@@H](C)NC(=O)[C@H](CC=C)CC(=O)N(CCO)Cc1ccccc1	none
CCC(C)Sc1ccc([C@@H]2[C@H]3C(=O)N(CC)C(=O)[C@H]3[C@]3(C(=O)OC)CCCCN23)cc1 (stereo partly specified)	Rev-erbA mod 15.7 | Rev-erbA confirm inactive
COc1ccc(-c2csc3ncnc(N4CCN(S(=O)(=O)c5cccc(Br)c5)CC4)c23)cc1	Rev-erbA mod 16 | Rev-erbA confirm 18
COC(=O)[C@@]12CCCCC3=C1N(CCC3)C(=O)[C@H]2CC(=O)NCC1CCCCC1	none (no result: V-ATPase pH, PG9 binder)
C[C@H]1[C@@H](OC(=O)NCCc2ccccc2)CC[C@@]23CCCN2C(=O)CCC[C@@H]13	none (no result: V-ATPase pH, PG9 binder)
CCOC(=O)Cn1ccc(NC(=O)COc2ccc(F)cc2)n1	none
CCOC(=O)c1n[nH]c(=O)c2ccccc12	none
COc1cc(/C=C2\SC(=O)N(CCNC(=O)c3sc4cc(F)ccc4c3Cl)C2=O)cc(OC)c1OC	Rev-erbA mod 72 | Rev-erbA confirm 32 | RORg counter inactive
CN(C)c1ccc(/C=C/c2nc3ccccc3c(=O)n2-c2ccc(C(=O)O)cc2)cc1	Rev-erbA mod 23 | Rev-erbA confirm 24
COC(=O)[C@H]1C[C@]2(C(/C=C(\C)CCC=C(C)C)S(=O)(=O)c3ccccc3)c3ccccc3N[C@H]2N1 (stereo partly specified)	none (no result: V-ATPase pH, PG9 binder)
COC(=O)[C@]12CCCCC=C1N(Cc1cccc3ccccc13)C(=O)[C@H](CC(=O)NCc1cccc3ccccc13)C2	none (no result: V-ATPase pH)
Cc1nc(SCC(=O)N(C)Cc2ccco2)c2c(C)c(C)sc2n1	none
Cc1ccc(-n2c(SCC(=O)c3ccc4c(c3)OCO4)nc3ccccc3c2=O)cc1	none (no result: V-ATPase pH, PG9 binder)
Cc1cc(C)c2c(n1)nn1c(N3CCN(c4ccccc4C)CC3)cc(C)nc21	Rev-erbA mod 71 | Rev-erbA confirm 26
C=CCC[C@@H](Cc1ccc(F)cc1)C(=O)OC[C@H](C)NC(=O)[C@@H](CC=C)CC(=O)N(CCO)Cc1ccccc1	Rev-erbA mod 13 | Rev-erbA confirm inactive
